Shown are actives, neighbours in structure and some others; about 3.5% of the full set was active somewhere.
mHTT CaM bind – mHTT-calmodulin interaction abrogation; P42858; AlphaScreen His-mHTT/GST-CaM binding, luminescence; inhibition, % at 15 µM; 3.6% of 190,000 active; AID 1671202;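 note: 0% = both proteins with DMSO and 100% = one protein alone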
Pf apPOL inh – Pf-apPOL DNA polymerase inhibition; 0.25% of 210,000 active; Recombinant Pf-apPOL, molecular beacon fluorescence, 1.5 h; AID 1794808; inhibition, % at 10 µM
An asterisk follows results filed as active; i = inactive; . = no result given; + = active, no number; ! = repeats disagree. Cut-off read from the data, not from the text of the source: active = inhibition above about 50%; inactive = the rest.

SMILES	mHTT CaM bind	Pf apPOL inh
Cc1ccccc1OCCOc1ccc([N+](=O)[O-])cc1/C=C1\C(=O)NN(c2ccccc2)C1=O	45	-10
Cc1c(NC(=S)NC(=O)CC23CC4CC(CC(C4)C2)C3)c(=O)n(-c2ccccc2)n1C	-2	-1
CC1=C(C(=O)NCCCN2CCN(c3cc(C)ccc3C)CC2)C2(CCCCC2)OC1=O	12	0
COc1ccc(C2CC(=O)Oc3c(C(CCN4CCCCC4)c4ccc(N(C)C)cc4)c(OC)cc(OC)c32)cc1 (stereo not drawn)	101*	1
CC1CCN(c2ncc3c(n2)CCC(C(=O)NCc2ccc(OC(C)C)cc2)C3)CC1 (stereo not drawn)	0	-7
c1ccc(C2=NN3C(C2)c2ccccc2OC32CCCCC2)cc1 (stereo not drawn)	44	-1
CC(C)c1ccc(/C=C2\C(=O)Nc3ccc(F)cc32)cc1	100*	-8
CCOc1ccc(NC(=O)N2CCCC2c2cc(C)no2)cc1 (stereo not drawn)	-3	-2
CCCC1(CO)CCCN1C(=O)c1ccc2[nH]ccc2c1 (stereo not drawn)	-1	-5
O=C(O)c1cc2c3c(c1)C1C=CCC1C(c1cccc([N+](=O)[O-])c1)N3CC1CC=CC21 (stereo not drawn)	70*	4
O=C1c2ccccc2C(=O)N1N=Cc1c(O)ccc2ccccc12	.	12
Cc1cccc(NC(c2ccccc2[N+](=O)[O-])c2ccc3ccc(C)nc3c2O)n1 (stereo not drawn)	75*	-6
COc1cc(-c2c(NC(=O)C3CCCCC3)oc3ccccc3c2=O)cc(OC)c1OC	1	-11
CS(=O)(=O)N1CCCc2ccc(NC(=O)c3ccno3)cc21	-9	-10
Cc1nn(C)c2c(N3CCCC(C(=O)NCc4ccc(F)c(Cl)c4)C3)nccc12 (stereo not drawn)	0	-2
CSc1ccccc1NC(=O)Cc1csc(NC(=O)c2ncccn2)n1	100*	-24
O=C(c1ccc(F)c(Cl)c1)N1CCN(c2nc(CN3CCOCC3)cs2)CC1	16	-2
CCC(C)c1ccccc1NS(C)(=O)=O (stereo not drawn)	-2	-10
COc1cc(C(=O)N2CCC(n3c(-c4ccoc4)nc4cccnc43)C2)ccc1C (stereo not drawn)	47	-2
Cc1cc(O)c2c(c1)OC(=Cc1ccc(F)cc1)C2=O	10	-2
O=C(Nc1ccc2c(c1)OCCO2)c1ccc(Br)cc1	96*	1
CCC(=O)Nc1nc(C)c(-c2csc(Nc3ccc(N(C)C)cc3)n2)s1	93*	2
CCn1cc2c3c(cccc31)CN(C(=O)c1ccco1)CC2	-8	-2
CCc1nnc2cc(N3CCN(Cc4ccc(C(C)C)cc4)CC3)cnn12	17	-1
Cc1ccc(CN2CCc3c(cc(C(=O)Nc4ccc(N5CCOCC5)cc4)n3C)C2)cc1	33	1
SMILES	mHTT CaM bind	Pf apPOL inh
O=C(Cc1cccs1)Nc1cccn2nc(C3CC3)nc12	35	61*
CCC(=O)N1CCc2sc(S(=O)(=O)Nc3ccc(OC)c(OC)c3)cc2C1	7	2
Fc1cccc(CNC(=S)O[C@H]2CCC23CCC(c2ccccc2)CC3)c1 (stereo partly drawn)	-26	-7
Cn1cc(-c2ccncc2)cc1C(=O)NCC1CCCO1 (stereo not drawn)	-3	-1
O=[N+]([O-])c1ccc(S(=O)(=O)N2CC3C4C=CC(C4)C3C2)cc1 (stereo not drawn)	4	8
O=C(CS(=O)(=O)Cc1ccccc1)Nc1nc(-c2cc3ccccc3o2)cs1	1	-6
Cc1cc(-c2ccc(NC(=O)C(Cl)Cl)c(C)c2)ccc1NC(=O)C(Cl)Cl	-5	1
O=C(NC1CC1)c1cccc(OCC2CCCN(C(=O)c3ccccc3C(F)(F)F)C2)c1 (stereo not drawn)	8	-1
CN1CCC(NC(=O)c2ccc3c(c2)N(C(=O)c2ccc(F)cc2)CC3)CC1	0	-1
Cn1c(C(=O)N2CCN(c3ccccc3)CC2)cc2c1CCN(Cc1cccc(F)c1)C2	66*	-7
O=C1NC2(CCN(Cc3ccccc3)CC2)N=C1c1cccc(Cl)c1	10	-2
O=C(CSc1ccccc1)N1CCOCC1	-2	-9
O=C(CSc1cccs1)Nc1nccs1	-1	.
Cc1cc(C(=O)Nc2ccc(-c3nc4ccccc4o3)c(O)c2)ccc1[N+](=O)[O-]	1	2
CCC(=O)Nc1cccc(NC(=O)c2sc3ccccc3c2Cl)c1	56*	-10
O=C1CCN(Cc2ccccc2)CCN1[C@H](COc1ccccc1)c1ccccc1	85*	-4
Cc1cccc(N=CC=C2OC(C)(C)C(C)(C)O2)c1	44	-1
Nc1ccccc1NCCOc1ccccc1	79*	2
O=C1NC(=O)N(c2ccccc2F)C(=O)/C1=C/c1cn(CC(=O)N2CCCC2)c2ccccc12	75*	-1
O=C1C(Nc2ccc(F)c(F)c2)=C(N2CCOCC2)C(=O)c2ccccc21	32	-10
Cc1cc(O)c(C=Nc2cc(Cl)ccc2O)cc1C	52*	-8
COc1ccc(C=Nc2ccc(Nc3ccccc3)cc2)cc1O	87*	-57
COc1ccc(OCC(=O)Nc2cc(-c3nc4ncccc4o3)ccc2C)cc1	8	-3
Brc1ccc2[nH]c3c(c2c1)CCCC3NCc1ccccc1 (stereo not drawn)	100*	-1
Cn1c(N2CCC(C(=O)N3CCN(c4ccccc4F)CC3)CC2)cc(=O)n(C)c1=O	27	1
SMILES	mHTT CaM bind	Pf apPOL inh
O=C(NC1CCCc2ccccc21)C1CCN(S(=O)(=O)N2CCCCCC2)CC1 (stereo not drawn)	-3	-6
Nc1cccn2nc(C3CC3)nc12	-10	3
COc1ccccc1CCC(=O)NC1(c2nc(-c3cccnc3)no2)CCCCC1	6	3
O=S(=O)(NCCCCCc1nc2ccccc2[nH]1)c1ccc(Cl)c(Cl)c1	66*	-4
COc1cc2c(cc1O)CC[C@@H]1[C@@H]2CC[C@]2(C)[C@@H](O)CC[C@@H]12	.	-3
CC(C)(C)Oc1ccc(C(=O)N(Cc2ccc(F)cc2)C2CCOC(C)(C)C2)cc1 (stereo not drawn)	56*	1
COCCNC(=O)c1cnn2c(C)c(Cc3cc(C)ccc3C)c(C)nc12	31	-9
Cc1cccc(-n2ccnc(SCC(=O)Nc3cc(Cl)ccc3C)c2=O)c1	7	7
Cc1ccc(NC(=O)c2cc3n(n2)C(C(F)(F)F)CC(c2ccc4c(c2)OCO4)N3)cc1Cl (stereo not drawn)	8	-4
NS(=O)(=O)c1ccc2c(c1)NC(=O)CO2	0	.
Cc1ccc(Cl)cc1NS(=O)(=O)c1cccc2nsnc12	10	2
O=C(Cc1csc(NC(=O)c2ccc3c(c2)OCO3)n1)NCCc1c[nH]c2ccccc12	56*	-6
CCCC(=O)NC(c1ccccc1)c1ccc2cccnc2c1O (stereo not drawn)	100*	-4
O=C(CN1CCN(C2c3ccccc3-c3ccccc32)CC1)Nc1ccc2c(c1)OCCO2	58*	-1
CC(=O)Nc1ccccc1NC(=O)c1ccccc1[N+](=O)[O-]	60*	1
Cc1ccc2c(CN3CCC(C)CC3)cc(=O)oc2c1	-17	-8
NS(=O)(=O)c1ccc(NC(=O)CSc2nnc(-c3ccco3)c(-c3ccco3)n2)cc1	40	-1
CCOc1ccc(NC(=O)C(C)Oc2ccccc2)cc1 (stereo not drawn)	-8	1
CC(C)C(=O)NCc1csc(C2CCCN(C(=O)Cc3ccccc3F)C2)n1 (stereo not drawn)	3	0
Cc1nc2c(C(=O)NCc3ccccc3)cnn2c(C)c1Cc1ccccc1F	21	-10

Screens (PubChem)
